According to PubChem BioAssay AID1159580 (chemical genetic matrix, 2015):
The campaign covered roughly 5,500 compounds. About 2,000 (36%) were called active. Not shown: some 18% with an inconclusive outcome. Rule as the data show it: active = normalized growth mostly below about 0.91 (no sharp cut-off); inconclusive = no clear call, values can overlap the other calls; inactive = mostly above about 0.92. This is one part of the list.

Test: chemical genetic growth profiling, strain panel (AID 1159580);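 also: tested at 20 µM; growth read once vehicle control cultures reached saturation at 30 °C; 1 = growth at the plate median or of vehicle wells; lower values mean less growth of the strain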
Settings: S. cerevisiae deletion strains, growth OD

Measured: normalized growth

CCCCC/C=C/CCC(=O)N[C@H]1[C@H](Oc2c3cc4cc2Oc2ccc(cc2Cl)[C@@H](O[C@@H]2O[C@H](CO)[C@@H](O)[C@H](O)[C@H]2NC(C)=O)[C@@H]2NC(=O)[C@H](NC(=O)[C@@H]4NC(=O)[C@H]4NC(=O)C(Cc5ccc(c(Cl)c5)O3)NC(=O)[C@H](N)c3ccc(O)c(c3)Oc3cc(O)cc4c3)c3ccc(O)c(c3)-c3c(OC4O[C@H](CO)[C@@H](O)[C@H](O)[C@@H]4O)cc(O)cc3[C@@H](C(=O)O)NC2=O)O[C@H](CO)[C@@H](O)[C@@H]1O (stereo not given in full)
inactive: locus YAL021C, strain ccr4, active compounds read low 1 | locus YAL026C, strain drs2, active compounds read low 1 | locus YAL030W, strain snc1, active compounds read low 0.995 | locus YBL061C, strain skt5, active compounds read low 0.987 | locus YBR009C, strain hhf1, active compounds read low 0.996 | locus YBR023C, strain chs3, active compounds read low 0.998 | locus YBR171W, strain sec66, active compounds read low 1 | locus YBR231C, strain swc5, active compounds read low 0.991 | locus YBR279W, strain paf1, active compounds read low 0.997 | locus YCL011C, strain gbp2, active compounds read low 1.01 | locus YCL016C, strain dcc1, active compounds read low 0.995 | locus YCL061C, strain MRC1, active compounds read low 0.999 | locus YCL069W, strain vba3, active compounds read low 0.996 | locus YCR088W, strain abp1, active compounds read low 1.01 | locus YDL005C, strain med2, active compounds read low 0.995 | locus YDL040C, strain nat1, active compounds read low 1 | locus YDR001C, strain nth1, active compounds read low 1 | locus YDR069C, strain doa4, active compounds read low 1 | locus YDR137W, strain rgp1, active compounds read low 1.01 | locus YDR159W, strain sac3, active compounds read low 0.977 | locus YDR195W, strain ref2 0.918 | locus YDR297W, strain sur2, active compounds read low 0.998 | locus YDR334W, strain swr1, active compounds read low 1.01 | locus YDR335W, strain msn5, active compounds read low 0.998 | locus YDR392W, strain spt3, active compounds read low 0.967 | locus YEL003W, strain gim4, active compounds read low 0.989 | locus YEL037C, strain rad23, active compounds read low 1.05 | locus YEL061C, strain CIN8 (second series), active compounds read low 0.999 | locus YER015W, strain faa2, active compounds read low 0.999 | locus YER016W, strain bim1, active compounds read low 1.01 | locus YER111C, strain swi4, active compounds read low 0.987 | locus YER155C, strain BEM2 (second series), active compounds read low 1.01 | locus YFR010W, strain ubp6, active compounds read low 1.03 | locus YGL167C, strain pmr1, active compounds read low 0.993 | locus YGL173C, strain kem1, active compounds read low 0.994 | locus YGL227W, strain vid30, active compounds read low 1 | locus YGL240W, strain doc1, active compounds read low 0.973 | locus YGL253W, strain hxk2, active compounds read low 1 | locus YHR013C, strain ard1, active compounds read low 0.981 | locus YHR027C, strain rpn1, active compounds read low 1 | locus YHR030C, strain SLT2, active compounds read low 0.964 | locus YHR079C, strain IRE1, active compounds read low 0.956 | locus YHR142W, strain chs7, active compounds read low 1.03 | locus YJL092W, strain hpr5, active compounds read low 1 | locus YJL095W, strain BCK1 (second series), active compounds read low 1 | locus YJL095W, strain BCK1, active compounds read low 0.956 | locus YJL115W, strain asf1, active compounds read low 0.996 | locus YJL129C, strain trk1, active compounds read low 1 | locus YJL154C, strain vps35, active compounds read low 1.01 | locus YJL164C, strain tpk1, active compounds read low 1.01 | locus YJL166W, strain qcr8, active compounds read low 0.993 | locus YJL187C, strain SWE1, active compounds read low 1 | locus YJR066W, strain TOR1, active compounds read low 0.935 | locus YKL160W, strain elf1, active compounds read low 0.995 | locus YKR026C, strain gcn3, active compounds read low 0.99 | locus YKR091W, strain srl3, active compounds read low 0.996 | locus YLL001W, strain dnm1, active compounds read low 1.02 | locus YLL026W, active compounds read low 0.996 | locus YLL041C, strain sdh2, active compounds read low 1 | locus YLR027C, strain aat2, active compounds read low 1.01 | locus YLR113W, strain HOG1, active compounds read low 0.942 | locus YLR221C, strain rsa3, active compounds read low 1.01 | locus YLR258W, strain gsy2, active compounds read low 1.01 | locus YLR262C, strain YPT6 (second series), active compounds read low 1.01 | locus YLR320W, strain mms22, active compounds read low 0.988 | locus YLR342W, strain FKS1, active compounds read low 0.988 | locus YLR357W, strain rsc2, active compounds read low 1 | locus YLR370C, strain arc18, active compounds read low 1 | locus YLR384C, strain iki3, active compounds read low 1 | locus YML120C, strain ndi1, active compounds read low 1.01 | locus YMR058W, strain fet3, active compounds read low 1 | locus YMR125W, strain sto1, active compounds read low 1.01 | locus YMR129W, active compounds read low 0.998 | locus YMR205C, strain PFK2, active compounds read low 0.993 | locus YMR231W, strain pep5, active compounds read low 0.991 | locus YNL071W, strain lat1, active compounds read low 1 | locus YNL183C, strain NPR1, active compounds read low 0.936 | locus YNL209W, strain ssb2, active compounds read low 1 | locus YNL248C, strain rpa49, active compounds read low 1.01 | locus YNL322C, strain KRE1 (second series), active compounds read low 0.991 | locus YNR049C, strain mso1, active compounds read low 1.01 | locus YOR001W, strain rrp6, active compounds read low 1.01 | locus YOR070C, strain gyp1, active compounds read low 1.02 | locus YOR080W, strain dia2, active compounds read low 0.98 | locus YOR083W, strain WHI5, active compounds read low 1 | locus YOR106W, strain vam3, active compounds read low 1.02 | locus YOR231W, strain MKK1, active compounds read low 0.961 | locus YOR265W, strain rbl2, active compounds read low 1 | locus YOR270C, strain vph1, active compounds read low 0.993 | locus YOR290C, strain snf2, active compounds read low 1.01 | locus YPL051W, strain arl3, active compounds read low 1.01 | locus YPL078C, strain atp4, active compounds read low 0.999 | locus YPL106C, strain sse1, active compounds read low 0.971 | locus YPL240C, strain hsp82, active compounds read low 0.999 | locus YPL256C, strain CLN2, active compounds read low 0.946
